Measurements: PubChem BioAssay AID1159580 (chemical genetic matrix, 2015)
Hit rate of the full screen: of about 5,500 compounds, about 2,000 (36%) were called active. Another 18% or so got no clear call; they are omitted. Cut-off read from the data, not from the text of the source: active = normalized growth mostly below about 0.91 (no sharp cut-off); inconclusive = no clear call, values can overlap the other calls; inactive = mostly above about 0.92. This is one part of the list.

Assay: chemical genetic growth profiling, strain panel (AID 1159580);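 note: tested at 20 µM; growth read once vehicle control cultures reached saturation at 30 °C; 1 = growth at the plate median or of vehicle wells; lower values mean less growth of the strain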
Conditions: S. cerevisiae deletion strains, growth OD

Measured: normalized growth

CCCCCC[C@@H]([C@@H](C)O)n1cnc2c(N)ncnc21
inactive: locus YAL040C, strain CLN3, stronger effect = lower value 1.02 | locus YCL061C, strain MRC1 (second series), stronger effect = lower value 1 | locus YDR150W, strain NUM1, stronger effect = lower value 1.01 | locus YDR363W, strain ESC2, stronger effect = lower value 1 | locus YER002W, strain NOP16, stronger effect = lower value 1.01 | locus YGR229C, strain SMI1, stronger effect = lower value 0.945 | locus YJR075W, strain HOC1, stronger effect = lower value 0.99 | locus YMR263W, strain SAP30, stronger effect = lower value 1 | locus YNL128W, strain TEP1, stronger effect = lower value 0.992 | locus YNL175C, strain NOP13, stronger effect = lower value 1.02 | locus YNL197C, strain WHI3, stronger effect = lower value 1.01 | locus YNL224C, strain SQS1, stronger effect = lower value 0.992 | locus YOR083W, strain WHI5 (second series), stronger effect = lower value 1.06 | locus YPL241C, strain CIN2, stronger effect = lower value 1

CC(C)CSc1nnc(CSCc2nc(-c3ccc(Cl)cc3)cs2)n1C
inactive: locus YAR019C, strain CDC15, stronger effect = lower value 0.979 | locus YBL105C, strain PKC1, stronger effect = lower value 0.964 | locus YBR135W, strain CKS1, stronger effect = lower value 0.968 | locus YBR136W, strain MEC1, stronger effect = lower value 0.964 | locus YBR160W, strain CDC28, stronger effect = lower value 0.97 | locus YDL017W, strain CDC7, stronger effect = lower value 0.974 | locus YDL028C, strain MPS1, stronger effect = lower value 0.966 | locus YDL101C, strain DUN1, stronger effect = lower value 0.958 | locus YDL108W, strain KIN28, stronger effect = lower value 0.96 | locus YDL132W, strain cdc53, stronger effect = lower value 0.961 | locus YDL214C, strain PRR2, stronger effect = lower value 0.94 | locus YDR052C, strain DBF4, stronger effect = lower value 0.974 | locus YDR054C, strain cdc34, stronger effect = lower value 0.968 | locus YDR226W, strain ADK1, stronger effect = lower value 0.974 | locus YDR477W, strain SNF1, stronger effect = lower value 0.965 | locus YER123W, strain YCK3, stronger effect = lower value 0.913 | locus YER133W, strain GLC7, stronger effect = lower value 0.954 | locus YFL009W, strain cdc4, stronger effect = lower value 0.976 | locus YFL029C, strain CAK1, stronger effect = lower value 0.973 | locus YFR003C, strain YPI1, stronger effect = lower value 0.965 | locus YFR019W, strain FAB1, stronger effect = lower value 0.946 | locus YFR028C, strain CDC14, stronger effect = lower value 0.97 | locus YGR040W, strain KSS1, stronger effect = lower value 0.931 | locus YGR052W, strain FMP48, stronger effect = lower value 0.979 | locus YGR092W, strain DBF2, stronger effect = lower value 0.981 | locus YHR030C, strain SLT2, stronger effect = lower value 1.03 | locus YHR079C, strain IRE1, stronger effect = lower value 1.06 | locus YHR082C, strain KSP1, stronger effect = lower value 1.03 | locus YHR205W, strain SCH9, stronger effect = lower value 0.988 | locus YIL147C, strain SLN1, stronger effect = lower value 0.962 | locus YJL095W, strain BCK1, stronger effect = lower value 0.956 | locus YJL128C, strain PBS2, stronger effect = lower value 0.929 | locus YJL157C, strain FAR1, stronger effect = lower value 0.956 | locus YJR016C, strain ILV3, stronger effect = lower value 0.971 | locus YJR066W, strain TOR1 (second series), stronger effect = lower value 0.961 | locus YJR066W, strain TOR1, stronger effect = lower value 1.05 | locus YKL048C, strain ELM1, stronger effect = lower value 0.954 | locus YKL067W, strain YNK1, stronger effect = lower value 0.95 | locus YKL101W, strain HSL1, stronger effect = lower value 0.925 | locus YKL193C, strain SDS22, stronger effect = lower value 0.971 | locus YKL203C, strain TOR2, stronger effect = lower value 1.02 | locus YLR113W, strain HOG1, stronger effect = lower value 0.865 | locus YLR133W, strain CKI1, stronger effect = lower value 0.927 | locus YLR403W, strain SFP1, stronger effect = lower value 0.948 | locus YML070W, strain DAK1, stronger effect = lower value 0.929 | locus YMR001C, strain CDC5, stronger effect = lower value 0.973 | locus YMR205C, strain PFK2 (second series), stronger effect = lower value 0.961 | locus YMR277W, strain FCP1, stronger effect = lower value 0.966 | locus YNL006W, strain LST8, stronger effect = lower value 0.979 | locus YNL020C, strain ARK1, stronger effect = lower value 0.941 | locus YNL161W, strain CBK1, stronger effect = lower value 0.973 | locus YNL183C, strain NPR1, stronger effect = lower value 1.01 | locus YNL207W, strain RIO2, stronger effect = lower value 0.967 | locus YNL222W, strain SSU72, stronger effect = lower value 0.972 | locus YNL307C, strain MCK1 (second series), stronger effect = lower value 0.974 | locus YOL078W, strain AVO1, stronger effect = lower value 0.964 | locus YOL136C, strain PFK27, stronger effect = lower value 0.882 | locus YOR061W, strain CKA2, stronger effect = lower value 0.939 | locus YOR119C, strain RIO1, stronger effect = lower value 1.01 | locus YOR231W, strain MKK1, stronger effect = lower value 0.944 | locus YOR329C, strain SCD5, stronger effect = lower value 0.974 | locus YPL031C, strain PHO85, stronger effect = lower value 0.95 | locus YPL153C, strain RAD53, stronger effect = lower value 0.96 | locus YPL204W, strain HRR25, stronger effect = lower value 0.917 | locus YPL209C, strain IPL1, stronger effect = lower value 0.974 | locus YPL256C, strain CLN2, stronger effect = lower value 0.999 | locus YPR025C, strain CCL1, stronger effect = lower value 0.969 | locus YPR106W, strain ISR1, stronger effect = lower value 0.962 | locus YPR111W, strain DBF20, stronger effect = lower value 0.95 | strain NNK1, stronger effect = lower value 0.966 | strain TSCII, stronger effect = lower value 0.969
